Compounds without any hit were thinned out: in the full panel of roughly 83,000, 20% have a hit.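 Each cell line was grown in a 96-well plate and treated with one concentration of compound for 48 hours. Values below 10 were considered active.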 Unmarked numbers belong to inactive results. Calls of active or inactive are those of the source.
Test system: HL-60(TB) leukemia
Assay: NCI-60 one-dose screen, 48 h (100 = growth as untreated, 0 = no growth, -100 = all killed)
Settings: 10 µM unless noted

Structure (SMILES)	growth
O=C(Nc1ccccc1)c1cc2ccccc2s1	61.6%
CCCC[n+]1c(/C=C\c2c(OC)cc(OC)cc2OC)ccc2ccccc21	-58.8% (active)
CCOCCNc1ccc(S(=O)(=O)c2ccc(N)cc2)cc1N	107%
O=C(N=Nc1c(O)[nH]c2ccccc12)c1oc2ccccc2c1CN1CCN(c2ccccc2)CC1	49.8%
O=C1/C(=C(/c2ccccc2)N2CCOCC2)Cc2ccccc21	27.5%
CCOC(=O)C1=C(C)C(Cl)=N/C1=C\c1[nH]c(Cl)c(C)c1C(=O)OCC	95%
NC[C@@](O)(c1ccc(Cl)cc1)c1ccc(-c2cn[nH]c2)cc1	-42.8% (active)
COc1ccc(-c2csc(NC(=O)c3cc(OC)c(OC)c(OC)c3)n2)cc1	102%
NC(=O)c1c(NC(=O)c2ccc3ccccc3c2)sc2c1CCC(=O)C2	50.9%
Cc1ccc2c(c1)C(C)Cc1c(N(C)C)ncnc1N2C (configuration not stated)	-5.91% (active)
O=C(c1ccccc1)C(Br)[N+](=O)[O-] (configuration not stated)	62.3%
CCOC(=O)C1=C(C)NC(=O)NC1c1ccc(OCC(=O)N/N=C/c2ccc(Cl)cc2)cc1 (configuration not stated)	98.3%
O=C1c2ccccc2C(=O)N1c1ccccc1	111%
N#Cc1c(-c2ccc(Cl)cc2)csc1NC(=O)Nc1ccc(Cl)c(C(F)(F)F)c1	-34.2% (active)
O=C(N/N=C/c1cc2ccccc2n2nnnc12)Nc1ccccc1	91.8%
CN1C[C@@H](c2ccc(Cl)cc2)[C@]2(NC(=S)N(c3ccc(F)c(Cl)c3)C2=O)[C@@]12C(=O)NC1C=CC(Cl)=C[C@H]12 (some centres not stated)	-17.9% (active)
COc1ccc(/C=C(/c2ccccc2)[N+](=O)[O-])cc1	-28.6% (active)
CC(=O)Nc1ccc(S(=O)(=O)N/N=C\c2ccc(Cl)c(Cl)c2)cc1	1.93% (active)
Cc1ccc(NC(=S)/N=c2/n(-c3ccccc3)nc3n2CCN3C2=NCCN2)cc1	156%
C=CN(C(=O)N1CCN(c2cc3c(cc2F)c(=O)c(C(=O)O)cn3C2CC2)CC1)c1nc(-c2ccc(C)cc2)cs1	-27.2% (active)
CC1=NN(c2cccc(Cl)c2)C(=O)/C1=C\c1cn(-c2nc(N3CCOCC3)nc(N3CCOCC3)n2)c2ccccc12	99.1%
COc1ccccc1S(=O)(=O)Nc1ccc2c3c(cc(-c4ccoc4)nc13)C(=O)N2C	8.91% (active)
